Laboratory results reported in PubChem BioAssay (Tox21).
Inconclusive results are not listed. Entries that show only a call come without a potency. The source made the active and inactive calls. The call rests on the fitted dose curve.

Molecular target: 5-hydroxytryptamine receptor 2A (Homo sapiens) (UniProt P28223)
Assay: 5-hydroxytryptamine receptor 2A (HTR2A) small molecule antagonists, cell-based qHTS assay (AID 1963586); further: nearly all actives have a fitted effect of over 45% in size
Details: HTR2A-CHO cells, DOI-induced calcium flux, fluorescence; series mostly up to 61.5 µM
Text: National Center for Advancing Translational Sciences [NCATS]
Division of Preclinical Innovation [DPI]
U.S. Environmental Protection Agency [EPA]
National Institutes of Environmental Health Sciences [NIEHS]
National Toxicology Program [NTP]
U.S. Food and Drug Administration [FDA]
The HTR2A receptor is a subtype of the 5-HT2 receptor that belongs to the serotonin receptor family and is a G protein-coupled receptor (GPCR). The HTR2A-CHO cell line stably expressing human 5-hydroxytryptamine receptor 2A (HTR2A) can be used for screening antagonists of interactions between 5-HT2 and its ligands. The HTR2A-CHO calcium flux assay is a homogeneous fluorescence-based assay for detecting the intracellular calcium level using FDSS kinetic plate reader system.
Tox21 Assay Protocol Summary:
HTR2A-CHO cells were dispensed at 2000 cells/3uL/well in 1536-well black-clear bottom plates using a Multidrop Dispenser. After the assay plates were incubated at a 37 C/5% CO2 incubator for 18 h, 3 uL of Dye Loading Buffer was transferred to the assay plate by a Flying Reagent Dispenser. The assay plates were incubated at 37 C for 1h. For antagonist mode, 23 nL of compounds dissolved in DMSO, positive controls or DMSO only was transferred to the assay plate by a pin tool. After 5 min incubation at room temperature, 1.5 uL of 4-Iodo-2,5-dimethoxy-alpha-methylbenzeneethanamine hydrochloride (DOI) at 4nM was added to each well. The fluorescence intensity in the plates was measured using FDSS 7000EX kinetic plate reader for 3 min at 1 sec intervals.
Potency means the concentration at half of the fitted maximal effect.

Sequence of 5-hydroxytryptamine receptor 2A (Homo sapiens) (P28223 whole entry, looked up): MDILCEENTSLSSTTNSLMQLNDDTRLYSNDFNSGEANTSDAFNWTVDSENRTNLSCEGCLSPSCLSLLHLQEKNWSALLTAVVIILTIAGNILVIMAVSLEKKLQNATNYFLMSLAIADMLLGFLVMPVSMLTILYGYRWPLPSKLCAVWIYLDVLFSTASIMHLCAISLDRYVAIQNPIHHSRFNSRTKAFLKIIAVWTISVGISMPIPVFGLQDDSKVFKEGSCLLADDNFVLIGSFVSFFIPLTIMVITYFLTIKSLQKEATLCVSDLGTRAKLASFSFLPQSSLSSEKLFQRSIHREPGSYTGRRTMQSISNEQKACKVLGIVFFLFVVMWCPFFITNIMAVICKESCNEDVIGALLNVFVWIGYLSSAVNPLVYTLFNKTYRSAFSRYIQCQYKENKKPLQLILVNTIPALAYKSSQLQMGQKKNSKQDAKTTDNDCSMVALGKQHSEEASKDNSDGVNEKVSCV

| Compound | Potency | activity, negative = inhibition |
| --- | --- | --- |
| C=C(C)[C@@H]1CC=C(C)CC1 | inactive |  |
| CCN=C1C=CC(=C(c2ccc(N(CC)CC)cc2)c2ccc(N(CC)CC)cc2)c2ccccc21 | inactive |  |
| CC(C)c1ccccc1N | inactive |  |
| Cc1nc2c([nH]1)c(=O)n(C)c(=O)n2Cc1ccco1 | inactive |  |
| Cc1ccc(C(C)C)cc2c(C)ccc1-2 | inactive |  |
| CC(C)O.CC(C)O.CCOC(=O)/C=C(\C)O.CCOC(=O)/C=C(\C)O.[Ti] | inactive |  |
| O=C(NCC(O)CO)c1c(I)c(C(=O)NCC(O)CO)c(I)c(N(CCO)C(=O)CO)c1I (stereo not given) | inactive |  |
| C=C(C)CS(=O)(=O)O | inactive |  |
| CCOC(=O)NCCOc1ccc(Oc2ccccc2)cc1 | inactive |  |
| C=CC(=O)OCC1CC2CC1C1CCC(COC(=O)C=C)C21 (stereo not given) | inactive |  |
| CCCCCCCCCCCCCCCCC(C(=O)O)C(O)(CC(=O)O)C(=O)O (stereo not given) | 13 µM (active) |  |
| CC(C)NC(=O)c1ccc(C=O)cc1 | inactive |  |
| COc1cc(NS(=O)(=O)c2ccc(N)cc2)nc(C)n1 | inactive |  |
| COc1ccc2c(c1)c1c3n2CCN(C)C3=NCC1 | inactive |  |
| O=C(O)c1ccccc1Nc1cc(Cl)ccc1C(=O)O |  | 13.3% [at 12.7 µM] (inactive) |
| Cc1oc2c(NC(=O)c3c(Cl)cccc3Cl)cccc2c1C(C)(C)O | inactive |  |
| COc1ccc(CCO)cc1 | inactive |  |
| Cc1ncc([C@@H](CCCCCCc2ccc3c(n2)NCCC3)CC(=O)O)cn1 | inactive |  |
| CC1(C)SC(C)(C)SC(C)(C)S1 | inactive |  |
| CCN[C@H]1C[C@H](C)S(=O)(=O)c2sc(S(N)(=O)=O)cc21 | inactive |  |

| Compound | Potency | activity, negative = inhibition |
| --- | --- | --- |
| CC(NCCC(c1ccccc1)c1ccccc1)c1ccccc1 (stereo not given) | inactive |  |
| C[Si](Cl)(c1ccccc1)c1ccccc1 | inactive |  |
| CCCCCCCCCCCCCCCC(=O)OCC | inactive |  |
| O=C(Nc1ccc2c(c1)Cc1ccccc1-2)C(F)(F)F | inactive |  |
| CC(CN(CCN(CC(C)OCCO)CC(C)OCCO)CC(C)OCCO)OCCO (stereo not given) | inactive |  |
| Cc1c(C(=O)NN2CCCCC2)nn(-c2ccc(Cl)cc2Cl)c1-c1ccc(Cl)cc1 | inactive |  |
| Nc1ccc2c3c(cccc13)-c1ccccc1-2 | inactive |  |
| Cc1c(Cl)cccc1Cl | inactive |  |
| CN(C)c1ccncc1 | inactive |  |
| O=S(=O)(O)c1ccccc1/C=C/c1ccc(-c2ccc(/C=C/c3ccccc3S(=O)(=O)O)cc2)cc1 | inactive |  |
| Cc1ccc(N)cc1O | inactive |  |
| CCCCO | inactive |  |
| Cc1ccccc1N=C(N)Nc1ccccc1C | inactive |  |
| CCN(C(=O)N(CC)c1ccccc1)c1ccccc1 | inactive |  |
| COc1cc(C(=O)NC2CCN(C)CC2)ccc1Nc1ncc2c(n1)N(C1CCCC1)CC(F)(F)C(=O)N2C | inactive |  |
| COC(=O)CCS | inactive |  |
| CC(C)OC(=O)CCC(=O)OC(C)C | inactive |  |
| CCCc1c(OCCCOc2ccc(OCC(=O)O)cc2)ccc(C(C)=O)c1O | inactive |  |
| CCCC1CCOC(C)S1 (stereo not given) | inactive |  |
| OC[C@H]1O[C@@H](OCCc2ccc(O)cc2)[C@H](O)[C@@H](O)[C@@H]1O | inactive |  |
